High-throughput results as filed in PubChem BioAssay.
An excerpt weighted towards active compounds, which were near 3.3% of everything screened.
FXN GAA850 act – FXN promoter activators, primary screen, cell-based, luciferase luminescence, HEK293 lucGAA850; 360,000 compounds, 0.56% hits; activation, % at 6 µM; AID 540364, 2011; HEK293 lucGAA850 FXN promoter luciferase reporter, 24 h; percent of 10 µM SAHA response;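 active means activation above the average of all compounds screened plus 3 SD, cutoff fixed separately per campaign, cut at about 7.5% in these data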
Statin myotox sup – suppressors of statin myotoxicity in C2C12 myotubes, primary screen, cell-based, single point, plate reader. rescue of ATP level, % at 7.49 µM. 330,000 compounds, 0.78% hits. AID 602340, 2012. C2C12 myotubes + simvastatin, ATP luminescence, 48 h; scaled: DMSO 0, geranylgeraniol control 100;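 active means mean ATP rescue above about 67%, or every replicate alone reaching that limit, limit read from the data, passing the limit was not always enough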;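 further: myotubes were challenged with 10 µM simvastatin during compound exposure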
esBAF inh – Bmi1 luciferase reporter increase in mESCs, primary screen, esBAF inhibitor project, mouse ES cells, Bmi1 luciferase knock-in, single point. 24 h; 100% = twice the neutral-well signal. reporter increase, % at 12.5 µM. 350,000 compounds, 2% hits; in the data active means activation above about 40%;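 further: a rise in the Bmi1 reporter signal indicates esBAF inhibition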
Wnt bcat act – Wnt/beta-catenin pathway activators, primary screen, cell-based, plate reader, single point. Wnt/beta-catenin reporter cell assay, activator. activation, % at 9.35 µM. AID 743398, 2014. 300,000 compounds, 1.2% hits; in the data active means activation above about 30%, passing the limit was not always enough
MITF TRPM1 HTS – activators of MITF-driven TRPM1 promoter reporter, primary screen, cell-based, SK-MEL-5, luciferase, single point; activation, % at 12.5 µM; SK-MEL-5 TRPM1-promoter luciferase, 24 h; % of positive control, neutral wells = 0; 300,000 compounds, 0.75% hits;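 active means mean activation of at least 80% with every replicate also reaching 80%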
GAA30 counter – GAA30 FXN promoter activators, confirmation, counter-screen for GAA850 frataxin promoter activator project, cell-based, luminescence, HEK293, lucGAA30, triplicate; shares compounds with FXN GAA850 act; HEK293 lucGAA30 FXN promoter luciferase, 24 h; DMSO = 0%, 5 µM ipriflavone = 100%; activation, % at 6 µM; 1,900 compounds, 66% hits;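 active means mean activation above the mean of solvent-only control wells plus 3 SD, cut at about 22% in these data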;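 further: counterscreen of GAA850 promoter hits where activity marks nonselective or luminescence artifacts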
FXN GAA850 conf – FXN GAA850 promoter activators in reporter cells, confirmation, cell-based, luminescence, HEK293 lucGAA850, triplicate; shares compounds with FXN GAA850 act; HEK293 lucGAA850 FXN promoter luciferase reporter, 24 h; 100% = activation by SAHA; activation, % at 6 µM; 1,900 compounds, 86% hits; AID 588351, 2011;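 active means mean activation above a set limit taken from the primary screen, cut at about 8% in these data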
Of the large screens only hits and unclear results are named; the others gave an inactive call (follow-up assays come after a bar, where shown).

Cc1ccc(-n2c(-c3ccccc3)c[nH]c2=S)cc1	none (no result: Statin myotox sup, esBAF inh)
O=C(Nc1ccc(N2CCCC2)c(Cl)c1)c1ccc2c(c1)OCCO2	none (no result: Statin myotox sup, esBAF inh, Wnt bcat act)
N#CCSc1ccc(-c2nc3ccccc3[nH]2)cn1	FXN GAA850 act 7.8, Wnt bcat act 34 (no result: Statin myotox sup, esBAF inh) | GAA30 counter 85 | FXN GAA850 conf 27
Cc1nc(-c2ccccc2)nc(Cl)c1Cl	none
CCOC(=O)C1=C(O)/C(=C/c2cc(OC)c(OC)c(OC)c2)SC1=Nc1ccc(OC)cc1	FXN GAA850 act 9.6 (no result: Statin myotox sup, esBAF inh, Wnt bcat act) | GAA30 counter inactive | FXN GAA850 conf 10.9
COc1ccc(/C=C/C2=NNC(=O)CC2)cc1	FXN GAA850 act 7.7 (no result: Statin myotox sup, esBAF inh) | GAA30 counter 83 | FXN GAA850 conf 32
COCC#Cc1ccc2c(c1)O[C@@H](CN(C)Cc1ccc(F)cc1)[C@H](C)CN([C@@H](C)CO)S2(=O)=O	none (no result: FXN GAA850 act, Wnt bcat act, MITF TRPM1 HTS)
COc1ccccc1OCC(=O)Nc1nnc(C2CCCC2)s1	none
O=[N+]([O-])c1ccc(N/N=C/c2cccc(O)c2O)cc1	FXN GAA850 act 15, Statin myotox sup 92 (no result: MITF TRPM1 HTS) | GAA30 counter 77 | FXN GAA850 conf 40
CSC(=S)NN=C(C)c1cccc(C)n1	FXN GAA850 act 16 (no result: Statin myotox sup, esBAF inh, MITF TRPM1 HTS) | GAA30 counter inactive | FXN GAA850 conf inactive
N#Cc1ccc(/C=C(\C(=O)C(=O)O)c2ccc3ccccc3n2)cc1	FXN GAA850 act 8.3 | GAA30 counter 131.8 | FXN GAA850 conf 43.0
CCn1c2ccccc2c2nc3cc(C(=O)O)ccc3nc21	FXN GAA850 act 12 (no result: Statin myotox sup, esBAF inh) | GAA30 counter 101 | FXN GAA850 conf 27
CC(C)(C)N1C(=O)[C@H]2[C@@H](c3ccc(Br)cc3)N3C(=O)N(c4ccccc4)C(=O)[C@@]3(Cc3ccccc3)[C@H]2C1=O	FXN GAA850 act 9.9 | GAA30 counter inactive | FXN GAA850 conf 13.6
COc1ccc(OC)c2nc3c(C(=O)NCCN(C)C)cccc3nc12	FXN GAA850 act 15 (no result: Statin myotox sup, esBAF inh) | GAA30 counter inactive | FXN GAA850 conf 79
O=c1[nH]c(=O)n(C2OC(CO)C(O)C2O)cc1F (stereo not given)	FXN GAA850 act 19 (no result: Statin myotox sup, esBAF inh, Wnt bcat act, MITF TRPM1 HTS) | GAA30 counter inactive | FXN GAA850 conf 78
CCN1CCCC1Cn1cnc2c([nH]c3cccc(Cl)c32)c1=O (stereo not given)	none (no result: Wnt bcat act)
CC(=O)Nc1ccc(NC(=O)c2sc3nc4n(c(=O)c3c2C)CCCCC4)cc1	none (no result: Statin myotox sup, esBAF inh)
CCC(C)Oc1cc(-c2ccnc(Nc3cccc(Cl)c3)n2)ccn1 (stereo not given)	FXN GAA850 act 22.3 | GAA30 counter 40.2 | FXN GAA850 conf 81.6
CNC(=O)C[C@@H]1CC[C@H]2[C@@H](COc3ccc(NC(=O)c4ccc(F)c(F)c4)cc3C(=O)N2C)O1	none (no result: FXN GAA850 act, Wnt bcat act, MITF TRPM1 HTS)
C[C@H]1CCCCO[C@@H](CN(C)C(=O)NC2CCCCC2)[C@@H](C)CN([C@@H](C)CO)C(=O)c2cc(NC(=O)c3ccncc3)ccc2O1	none (no result: FXN GAA850 act, Statin myotox sup, Wnt bcat act, MITF TRPM1 HTS)
CO[C@H]1CN(C)C(=O)c2ccc(NC(=O)C3CC3)cc2OC[C@H](C)N(C)C[C@H]1C	none (no result: FXN GAA850 act, Wnt bcat act, MITF TRPM1 HTS)
CC(C)(C)n1nnnc1C(c1ccc(C(F)(F)F)cc1)N(Cc1ccc(F)cc1)Cc1ccco1 (stereo not given)	FXN GAA850 act 8.7 (no result: Wnt bcat act) | GAA30 counter inactive | FXN GAA850 conf 14.3
CCCNC(=O)N(C)C[C@H]1Oc2ncc(-c3ccccc3)cc2C(=O)N([C@H](C)CO)C[C@@H]1C	none (no result: FXN GAA850 act, Wnt bcat act, MITF TRPM1 HTS)
O=C(/C=C/c1ccc([N+](=O)[O-])cc1)c1ccccc(=O)c1O	FXN GAA850 act 9.5 (no result: Statin myotox sup, esBAF inh) | GAA30 counter inactive | FXN GAA850 conf inactive
Cc1ccc([N+](=O)[O-])cc1N/C=C/C(=O)c1ccco1	FXN GAA850 act 9.3, esBAF inh 55 | GAA30 counter 27 | FXN GAA850 conf 25
O=C(NCc1ccco1)c1ccc(Cn2c(=O)c3sccc3n(Cc3cccc(F)c3)c2=O)cc1	FXN GAA850 act 18 | GAA30 counter 25 | FXN GAA850 conf 13
CO[C@@H](CN(C)C(=O)c1ccc2c(c1)OCO2)[C@@H](C)CN([C@@H](C)CO)S(=O)(=O)c1ccc(C)cc1	none (no result: FXN GAA850 act, Wnt bcat act, MITF TRPM1 HTS)
Cc1cccc(S(=O)(=O)N2C[C@@H](O)COC[C@H]3O[C@@H](CC(=O)N4CCN(C)CC4)CC[C@@H]32)c1	none (no result: FXN GAA850 act, Wnt bcat act, MITF TRPM1 HTS)
COc1cccc(OCc2cc(C(=O)N(Cc3nccn3C)C(C)C)no2)c1	none
O=C(Oc1ccccc1/C=C\C(=O)c1cc2ccccc2o1)c1cccc(F)c1	FXN GAA850 act 8.9 (no result: Statin myotox sup, esBAF inh, Wnt bcat act) | GAA30 counter 40.3 | FXN GAA850 conf 20.0
CO[C@@H]1CN(C)C(=O)c2ccc(NC(=O)c3ccccn3)cc2OC[C@@H](C)N(CC2CC2)C[C@H]1C	none (no result: FXN GAA850 act, Wnt bcat act, MITF TRPM1 HTS)
COc1cccc(-c2ccc3n(c2=O)C[C@H]2[C@H](CO)[C@@H](C(=O)NCCN4CCCCC4)N(C)[C@@H]32)c1	none (no result: FXN GAA850 act, Wnt bcat act, MITF TRPM1 HTS)
Cc1ccc(C(=O)Nc2cnc3ccccn3c2=O)cc1	FXN GAA850 act 8.3 | GAA30 counter 100.3 | FXN GAA850 conf 30.8
O=C1C=CC(=C(c2ccc(O)cc2)c2ccc(O)cc2)C=C1	FXN GAA850 act 8.6 | GAA30 counter 28.7 | FXN GAA850 conf 36.8
CC1(C)Cc2c(c(N3CCOCC3)nc3sc(C#N)c(N)c23)CS1	FXN GAA850 act 8.3 (no result: Statin myotox sup, esBAF inh, Wnt bcat act) | GAA30 counter inactive | FXN GAA850 conf 15.7
CCCc1cc(=O)oc2cc(OCc3ccc(C(=O)O)o3)ccc12	none
COc1cc(NC(=O)Cn2ncc(Cl)c(Cl)c2=O)c(C)cc1[N+](=O)[O-]	FXN GAA850 act 12 (no result: Statin myotox sup, esBAF inh) | GAA30 counter inactive | FXN GAA850 conf inactive
COc1nc(N(C#N)CC(N)=O)nc(N2CCCC2)n1	FXN GAA850 act 11.9 (no result: Wnt bcat act, MITF TRPM1 HTS) | GAA30 counter inactive | FXN GAA850 conf 18.0
COc1ccc([C@@H]2[C@@H]3C(=O)N(C(C)(C)C)C(=O)[C@@H]3[C@]3(CC(C)C)C(=O)N(c4cccc(Br)c4)C(=O)N23)cc1	FXN GAA850 act 17 | GAA30 counter 27 | FXN GAA850 conf 14
C/C(=N\O)c1sc(-c2ccccc2)nc1C	FXN GAA850 act 8.1, Wnt bcat act 64.5 (no result: Statin myotox sup, esBAF inh) | GAA30 counter 122.8 | FXN GAA850 conf 34.4
COc1ccc(S(=O)(=O)Nc2ccc3c(c2)C(=O)N([C@@H](C)CO)C[C@@H](C)[C@H](CN(C)C(=O)Nc2ccc(F)cc2)O3)cc1	none (no result: FXN GAA850 act, Wnt bcat act, MITF TRPM1 HTS)
